Positions count from the first letter of the chain named. Over roughly 16,000 sequences, “ka relative to ugcaugu” has its median near 0.096; the highest 2% begin near 0.35. For the sample, the highest values were picked, then their nearest neighbours and some sequences at random.
T1: RBFOX1 RRM RbFoxmut (Fox-RRM*) (Homo sapiens, UniProt Q9NWB1 109-208, R118D;E147R;N151S;E152T)
T1 sequence: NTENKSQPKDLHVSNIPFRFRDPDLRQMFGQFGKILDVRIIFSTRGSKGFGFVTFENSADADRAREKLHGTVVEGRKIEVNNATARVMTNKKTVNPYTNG

B1: ACUCCUU (DNA:RNA)
RNA: GGGAGACCGGAAUUCAGAUUGUCCACUCCUUUUAAAUCCCGUCGUAGCCACCA
DNA 1: CAATCTGAATTCCGGTCTCCC
DNA 2: TGGTGGCTACGACGGGATT
B2: UUGUUCC (DNA:RNA)
RNA: GGGAGACCGGAAUUCAGAUUGUCCUUGUUCCUUAAAUCCCGUCGUAGCCACCA
DNA 1: CAATCTGAATTCCGGTCTCCC
DNA 2: TGGTGGCTACGACGGGATT
B3: AAAUGUA (DNA:RNA)
RNA: B1 RNA with C26A, U27A, C28U, C29G, U31A
DNA 1: CAATCTGAATTCCGGTCTCCC
DNA 2: TGGTGGCTACGACGGGATT
B4: CGUAUUA (DNA:RNA)
RNA: B1 RNA with A25C, C26G, C28A, C29U, U31A
DNA 1: CAATCTGAATTCCGGTCTCCC
DNA 2: TGGTGGCTACGACGGGATT
B5: AUGUGAG (DNA:RNA)
RNA: B2 RNA with U25A, U29G, C30A, C31G
DNA 1: CAATCTGAATTCCGGTCTCCC
DNA 2: TGGTGGCTACGACGGGATT
B6: GAUAGGC (DNA:RNA)
RNA: B1 RNA with A25G, C26A, C28A, C29G, U30G, U31C
DNA 1: CAATCTGAATTCCGGTCTCCC
DNA 2: TGGTGGCTACGACGGGATT
B7: AAGUUCU (DNA:RNA)
RNA: B2 RNA with U25A, U26A, C31U
DNA 1: CAATCTGAATTCCGGTCTCCC
DNA 2: TGGTGGCTACGACGGGATT
B8: CGUGAUC (DNA:RNA)
RNA: B1 RNA with A25C, C26G, C28G, C29A, U31C
DNA 1: CAATCTGAATTCCGGTCTCCC
DNA 2: TGGTGGCTACGACGGGATT
B9: UGUGAUG (DNA:RNA)
RNA: B1 RNA with A25U, C26G, C28G, C29A, U31G
DNA 1: CAATCTGAATTCCGGTCTCCC
DNA 2: TGGTGGCTACGACGGGATT
B10: UGUGUGA (DNA:RNA)
RNA: B2 RNA with U26G, G27U, U28G, C30G, C31A
DNA 1: CAATCTGAATTCCGGTCTCCC
DNA 2: TGGTGGCTACGACGGGATT
B11: CGUGAUG (DNA:RNA)
RNA: B1 RNA with A25C, C26G, C28G, C29A, U31G
DNA 1: CAATCTGAATTCCGGTCTCCC
DNA 2: TGGTGGCTACGACGGGATT
B12: UGUGAUC (DNA:RNA)
RNA: B1 RNA with A25U, C26G, C28G, C29A, U31C
DNA 1: CAATCTGAATTCCGGTCTCCC
DNA 2: TGGTGGCTACGACGGGATT
B13: UGAUCUG (DNA:RNA)
RNA: B1 RNA with A25U, C26G, U27A, C28U, U31G
DNA 1: CAATCTGAATTCCGGTCTCCC
DNA 2: TGGTGGCTACGACGGGATT
B14: GCGAGGG (DNA:RNA)
RNA: B1 RNA with A25G, U27G, C28A, C29G, U30G, U31G
DNA 1: CAATCTGAATTCCGGTCTCCC
DNA 2: TGGTGGCTACGACGGGATT
B15: GUCAGAC (DNA:RNA)
RNA: B2 RNA with U25G, G27C, U28A, U29G, C30A
DNA 1: CAATCTGAATTCCGGTCTCCC
DNA 2: TGGTGGCTACGACGGGATT
B16: CAAGAAC (DNA:RNA)
RNA: B2 RNA with U25C, U26A, G27A, U28G, U29A, C30A
DNA 1: CAATCTGAATTCCGGTCTCCC
DNA 2: TGGTGGCTACGACGGGATT
B17: UCGGUAA (DNA:RNA)
RNA: B2 RNA with U26C, U28G, C30A, C31A
DNA 1: CAATCTGAATTCCGGTCTCCC
DNA 2: TGGTGGCTACGACGGGATT
B18: CUCCUAG (DNA:RNA)
RNA: B2 RNA with U25C, G27C, U28C, C30A, C31G
DNA 1: CAATCTGAATTCCGGTCTCCC
DNA 2: TGGTGGCTACGACGGGATT
B19: AUUGUGA (DNA:RNA)
RNA: B1 RNA with C26U, C28G, C29U, U30G, U31A
DNA 1: CAATCTGAATTCCGGTCTCCC
DNA 2: TGGTGGCTACGACGGGATT
B20: GUAUCUC (DNA:RNA)
RNA: B2 RNA with U25G, G27A, U29C, C30U
DNA 1: CAATCTGAATTCCGGTCTCCC
DNA 2: TGGTGGCTACGACGGGATT
B21: UUGUAUC (DNA:RNA)
RNA: B2 RNA with U29A, C30U
DNA 1: CAATCTGAATTCCGGTCTCCC
DNA 2: TGGTGGCTACGACGGGATT
B22: UAUCUUG (DNA:RNA)
RNA: B1 RNA with A25U, C26A, C29U, U31G
DNA 1: CAATCTGAATTCCGGTCTCCC
DNA 2: TGGTGGCTACGACGGGATT
B23: CCGUAUC (DNA:RNA)
RNA: B2 RNA with U25C, U26C, U29A, C30U
DNA 1: CAATCTGAATTCCGGTCTCCC
DNA 2: TGGTGGCTACGACGGGATT
B24: GUGUAUC (DNA:RNA)
RNA: B2 RNA with U25G, U29A, C30U
DNA 1: CAATCTGAATTCCGGTCTCCC
DNA 2: TGGTGGCTACGACGGGATT
B25: GCGUAUC (DNA:RNA)
RNA: B2 RNA with U25G, U26C, U29A, C30U
DNA 1: CAATCTGAATTCCGGTCTCCC
DNA 2: TGGTGGCTACGACGGGATT

These binders were tested against T1, RBFOX1 RRM RbFoxmut (Fox-RRM*) (assay: EMSA; HiTS-Eq, 1 nM pool, 10 min; buffer printed only for the single-RNA assays: 10 mM Tris pH 7.5, 150 mM NaCl, 3.4 mM EDTA, 0.001% NP-40, 30 C). Settings: tags: His6 N-terminal (pET28a); label: 5' 32P.
Outline: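 A pool of RNA with 7 randomized nucleotides, 5′-radiolabelled and with DNA-annealed flanks, was equilibrated at 1 nM for 10 min in 50 µL with purified RbFox RRM, wild type or mutant, across increasing protein concentrations. Free RNA was separated by 8% native PAGE, excised, reverse-transcribed, barcoded by PCR and sequenced. Relative association constants were obtained from read-count changes of each RNA species versus the control reaction and normalised to the cognate motif.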

| Binder | binding signal |
| --- | --- |
| B1 | 0.0436 KA relative to UGCAUGU |
| B2 | 0.104 KA relative to UGCAUGU |
| B3 | 0.166 KA relative to UGCAUGU |
| B4 | 0.126 KA relative to UGCAUGU |
| B5 | 0.17 KA relative to UGCAUGU |
| B6 | 0.0824 KA relative to UGCAUGU |
| B7 | 0.0763 KA relative to UGCAUGU |
| B8 | 0.118 KA relative to UGCAUGU |
| B9 | 1.01 KA relative to UGCAUGU |
| B10 | 0.209 KA relative to UGCAUGU |
| B11 | 0.268 KA relative to UGCAUGU |
| B12 | 0.395 KA relative to UGCAUGU |
| B13 | 0.0664 KA relative to UGCAUGU |
| B14 | 0.0739 KA relative to UGCAUGU |
| B15 | 0.0721 KA relative to UGCAUGU |
| B16 | 0.106 KA relative to UGCAUGU |
| B17 | 0.133 KA relative to UGCAUGU |
| B18 | 0.0819 KA relative to UGCAUGU |
| B19 | 0.0934 KA relative to UGCAUGU |
| B20 | 0.0751 KA relative to UGCAUGU |
| B21 | 0.523 KA relative to UGCAUGU |
| B22 | 0.0958 KA relative to UGCAUGU |
| B23 | 0.163 KA relative to UGCAUGU |
| B24 | 0.424 KA relative to UGCAUGU |
| B25 | 0.194 KA relative to UGCAUGU |

Reference: paper PMC9911399, “Two distinct binding modes provide the RNA-binding protein RbFox with extraordinary sequence specificity”
